This is a sample that favours compounds with a hit; in the whole collection about 1.5% have one here.
NadD inh – inhibitors of S. aureus NadD, primary screen, biochemical, colorimetric, uHTS. Nicotinate-nucleotide adenylyltransferase NadD (Staphylococcus aureus N315). purified NadD enzyme, colorimetric absorbance read-out. 360,000 tested, 0.78% active. AID 602399, 2012. inhibition, % at 20 µM; in the data active = inhibition above about 26%
Neddyl block – inhibitors of cullin neddylation, primary screen, biochemical, TR-FRET, uHTS, NAE and Ubc12 | NEDD8-conjugating enzyme Ubc12 (Homo sapiens) + NEDD8-activating enzyme E1 regulatory … | inhibition, % at 25 µM | 360,000 tested, 0.58% active; in the data active = inhibition above about 36%
Target sequence (P61081 whole entry, looked up): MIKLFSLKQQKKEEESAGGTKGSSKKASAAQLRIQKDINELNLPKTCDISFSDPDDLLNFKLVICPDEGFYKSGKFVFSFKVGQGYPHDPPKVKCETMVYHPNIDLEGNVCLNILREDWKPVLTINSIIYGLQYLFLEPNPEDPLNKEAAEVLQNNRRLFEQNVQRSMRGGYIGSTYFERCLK
Target sequence (Q13564 whole entry, looked up): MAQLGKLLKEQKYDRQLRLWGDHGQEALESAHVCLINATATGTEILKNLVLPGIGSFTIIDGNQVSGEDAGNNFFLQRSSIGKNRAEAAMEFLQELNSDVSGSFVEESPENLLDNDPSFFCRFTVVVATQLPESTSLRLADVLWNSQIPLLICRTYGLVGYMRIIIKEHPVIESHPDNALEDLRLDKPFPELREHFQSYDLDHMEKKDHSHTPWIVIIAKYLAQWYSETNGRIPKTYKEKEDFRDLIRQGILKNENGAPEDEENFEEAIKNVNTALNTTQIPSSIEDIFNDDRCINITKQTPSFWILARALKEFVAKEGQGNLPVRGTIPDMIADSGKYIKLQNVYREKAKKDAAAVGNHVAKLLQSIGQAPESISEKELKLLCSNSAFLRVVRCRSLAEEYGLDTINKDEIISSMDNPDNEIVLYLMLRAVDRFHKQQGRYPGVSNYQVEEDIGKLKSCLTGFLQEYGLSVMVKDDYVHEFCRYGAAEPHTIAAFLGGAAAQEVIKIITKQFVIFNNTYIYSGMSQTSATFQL
GC-B act – human GC-B receptor activators, primary screen, HEK293 GC-B cells, cGMP TR-FRET, EC30 CNP | 370,000 tested, 0.11% active | Atrial natriuretic peptide receptor 2 (Homo sapiens), P20594 | AID 1920062, 2024 | 0% at EC30 CNP, 100% saturating CNP | activation, % at 10 µM;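 active = activation at 10 µM reaching about 35% in either raw or pattern-adjusted values, limit read from the data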
GC-A act – GC-A stimulated cGMP production enhancers – HEK293 GC-A cells, cGMP TR-FRET, EC30 ANP, primary screen | AID 1671463, 2021 | activation, % at 10 µM | 0% at EC30 ANP, 100% saturating ANP | 370,000 tested, 0.14% active | Atrial natriuretic peptide receptor 1 (Homo sapiens), P16066; in the data active = activation above about 40%
Neddyl inh conf – blockade of NEDD8 conjugation to cullin – biochemical, TR-FRET, single concentration, confirmation; TR-FRET cullin neddylation biochemical assay; shares compounds with Neddyl block; AID 652217, 2013; 1,800 tested, 13% active; calls only at 25 µM; in the data active = inhibition above about 40%;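 also: neddylation substrate is the cullin 1 ring ligase complex with SKP2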
* hit, by the source's call; i = inactive; · = no result given; + = active, no number.

SMILES	NadD inh	Neddyl block	GC-B act	GC-A act	Neddyl inh conf
Cc1ccc(NC(=O)c2ccc(OC(=S)N3CCOCC3)cc2)cc1	-4.5	40.3*	2.1	5.4	i
Cc1cc2cc3c(cc2nc1SCC(=O)N1c2ccccc2CC1C)OCO3 (configuration not stated)	16.2	-107.1	-9.9	-5.7	·
COc1cccc(CNc2ccc3[nH]c(=O)[nH]c3c2)c1OCc1ccc(F)cc1	1.1	43.4*	-4.5	-9.7	i
COc1ccc(NC(=S)N/N=C2\CC(C)(C)Oc3ccc(O)cc32)cc1	4.1	40.8*	-8.8	-1.5	i
C=CCNC(=O)C(C#N)c1nc2ccccc2nc1N1CCN(Cc2ccccc2)CC1 (configuration not stated)	5.8	42.2*	·	·	i
N#CC(C#N)=Cc1cn(-c2ncc(C(F)(F)F)cc2Cl)c2ccccc12	-0.7	45.7*	-17.6	-20.0	i
CC(=O)N1N=C2/C(=C/c3ccccc3)CCCC2C1c1ccccc1 (configuration not stated)	-1.5	46.8*	0.4	4.6	·
COc1cc(/C=N/Nc2nc3ccccc3[nH]2)cc(Br)c1OCC(=O)N(C)C	2.3	57.0*	-8.4	0.8	+
COc1cc(/C=N/n2nnnc2N)cc(OC)c1OC	0.2	39.1*	0.0	1.3	i
CCOC(=O)C1CC(=O)c2cc(OC)c(OC)cc2C1 (configuration not stated)	0.2	42.1*	2.8	-2.0	·
COc1ccc(NC(=O)CSc2ncnc3c2nnn3-c2ccc(F)cc2)c(OC)c1	-1.8	-6.2	0.7	2.0	·
CCOc1ccc(-n2c(SCC(=O)N3CCc4ccccc43)nnc2-c2c[nH]c3ccccc23)cc1	8.1	2.2	-5.4	0.8	·
COC(=O)c1ccc(CN(c2ccccn2)S(=O)(=O)c2ccccc2)cc1	-3.4	40.6*	10.5	1.3	i
CCc1c(C)c(C#N)c2nc3ccccc3n2c1NCCOC	1.2	40.7*	5.3	-1.5	·
COC(=O)CC#C[C@H](C)[C@@H](NS(=O)(=O)c1ccc(C)cc1)C1CCCCC1	·	·	10.6	1.8	·
COC(=O)C1=CN(c2ccc(OC)cc2)C=C(C(=O)OC)C1c1cc(OC)c(OC)cc1OC	-3.8	58.6*	2.5	3.6	·
COc1ccc2cc3cc(C(=O)NCCc4ccc(OC)c(OC)c4)oc3nc2c1	-2.9	52.5*	1.1	9.7	+
COc1ccc(-c2cc(-c3nnc(SCC(=O)Nc4cccc(Cl)c4C)n3N)[nH]n2)cc1	·	·	-16.7	-22.8	·
COC(=O)[C@H](CC(C)C)N(Cc1cn(Cc2ccc(C)cc2)nn1)S(=O)(=O)c1ccc(F)cc1Br	·	·	3.7	2.4	·
COC(=O)CSc1nnc(-c2ccc(NS(=O)(=O)c3ccc(C)c(C)c3)cc2)o1	·	·	6.0	8.3	·
CC(C)C1Nc2ccc(S(N)(=O)=O)cc2C2C=CCC21 (configuration not stated)	5.3	-13.0	5.9	1.4	·
Cc1cccc(N2CC(C(=O)Nc3nnc(SCc4cccnc4)s3)CC2=O)c1 (configuration not stated)	15.1	-4.2	-5.3	-4.0	·
COCCCN1C(=O)[C@H](CC(=O)NCC2CCCCC2)[C@]2(C(=O)OC)CCCCC=C12	·	·	7.3	3.6	·
COc1ccc(C2=Cc3ccccc3C(CC(=O)C3CC3)N2c2ccc(-c3cc(OC)c(OC)c(OC)c3)cc2)cc1 (configuration not stated)	5.2	41.7*	2.7	1.6	i
CN(C)[C@@H]1CCN(c2cccc3c2S(=O)(=O)N(C2CC2)CCCO3)C1	·	·	3.6	2.5	·
SMILES	NadD inh	Neddyl block	GC-B act	GC-A act	Neddyl inh conf
COc1cccc(C(c2c(NC(=O)c3ccco3)sc(C)c2C)N2CCOCC2)c1 (configuration not stated)	1.3	43.3*	-17.2	-23.0	·
Cc1cc(=O)oc2cc(NC(=O)C(C)Oc3ccc(F)cc3)ccc12 (configuration not stated)	-4.1	38.7*	-6.0	-2.4	·
Cc1ccc(C(=O)N/C(=C\c2ccc(-c3cccc([N+](=O)[O-])c3)o2)C(=O)NCCCN(C)C)cc1	-11.1	-28.8	-3.2	0.0	·
CCC(Sc1nc2ccsc2c(=O)n1Cc1ccc(C(=O)O)cc1)C(=O)Nc1cc(Cl)ccc1C (configuration not stated)	18.7	-7.5	1.2	-7.2	·
O=C(OCc1cn(Cc2cccc(Cl)c2)nn1)N1CCOCC1	·	·	0.1	2.5	·
COc1ccc(/C=N/NC(=O)CCOc2ccccc2C)cc1OC	-1.7	-11.8	3.7	2.1	·
CCCC1CCC2(CC1)CCC2OC(=S)NCc1ccc(Cl)cc1 (configuration not stated)	·	·	-3.8	-2.8	·
Cc1cc(=O)oc2cc(OC(C)C(=O)N3CCOCC3)c(Cl)cc12 (configuration not stated)	-0.8	44.2*	-0.4	2.3	i
CSc1nc2n(n1)C(c1cccs1)C1=C(CCCC1=O)N2 (configuration not stated)	-5.9	42.1*	-8.7	-14.1	i
CC(C)N(c1cc(=O)nc2ccccn12)C(C)C	·	·	4.9	1.2	·
COC(=O)C1=C(C)N(Cc2ccc(C(F)(F)F)cc2)C(=NCc2ccc3c(c2)OCO3)NC1c1ccccc1C(F)(F)F (configuration not stated)	·	·	2.6	2.6	·
CCOC(=O)[C@@]12CN(C(=O)OC(C)(C)C)CC=C1N(Cc1ccc(OC)cc1)C(=O)[C@H]2CC(=O)N1CCSCC1	·	·	9.3	-1.9	·
Cc1cc(/C=C2/C(=N)N3C(=NC2=O)SN=C3S(C)(=O)=O)c(C)n1-c1ccc(F)cc1	16.8	18.8	1.9	-0.2	·
CN(C)c1cccc(C(=O)NC2CCCc3ccccc32)c1 (configuration not stated)	-2.5	47.7*	-4.8	2.5	i
COc1ccc(CN(C)C(C#Cc2ccccc2)Cc2ccccc2)c(OC)c1 (configuration not stated)	·	·	-2.4	-4.8	·
COc1ccc(OC)c(S(=O)(=O)N2CCCCC2C(=O)N2CCCN(C)CC2)c1 (configuration not stated)	·	·	-2.3	0.9	·
CNC(=S)N/N=C/c1c(C(=O)OC)cnn1-c1ccc(Cl)cc1	·	·	3.1	5.3	·
CCCCOCCCNC(=O)C[C@H]1C(=O)N(Cc2ccc(OC)cc2)C2=CCCC[C@@]21C(=O)OCC	·	·	0.7	1.6	·
COc1ccc(NC(=O)/C(N=Nc2ccc(Cl)c(S(=O)(=O)Nc3ccc(Cl)cc3)c2)=C(\C)O)cc1	30.8*	-4.1	5.9	5.9	·
CS(=O)(=O)Nc1ccccc1C(=O)NCCSc1ccccc1	-1.2	41.7*	1.8	-1.6	i
COc1ccc(-c2cc(C(=O)OCC(=O)N3CCCCC3)c3ccccc3n2)cc1OC	2.4	45.1*	5.1	7.0	i

Assay outcomes as filed in PubChem BioAssay.
